High-throughput results deposited in PubChem by National Center for Advancing Translational Sciences (NCATS).
Shown are actives, neighbours in structure and some others; about 0.96% of the full set was active somewhere.
A647 fluor = qHTS Assay for Spectroscopic Profiling in A647 Spectral Region; Compound fluorescence, A647 channel (570/671 nm), Tris buffer; max dye-equivalent concentration, M; 59,000 tested, under 10 active; AID 592, 2007;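 further: values scaled relative to a standard on each plate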
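Compounds pinned into 100 mM Tris pH 8.0, 15 min at room temperature, then read with 570 nm excitation/671 nm emission filters. Fluorescence normalized to an on-plate six-point Alexa 647 standard curve, giving dye-equivalent concentration per compound concentration.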
A488 fluor = qHTS Assay for Spectroscopic Profiling in A488 Spectral Region | compound autofluorescence, A488 spectral region, dye equivalency; Compound Type: qHTS ECL - MLSMR | 59,000 tested, 0.1% active | max dye equivalency, M
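Readout is A488 dye-equivalent concentration, calibrated by a per-plate six-point Alexa 488 series. Compounds in 100 mM Tris buffer pH 8.0 were incubated 15 min at room temperature. Plates were imaged using 480 nm excitation/540 nm emission filters.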
Rhodamine autofl = qHTS Assay for Spectroscopic Profiling in Rhodamine Spectral Region; AID 594, 2007; Rhodamine-region fluorescence, 547/598 nm, Tris buffer; active compounds read high; 59,000 tested, 0.05% active; max dye-equivalent concentration, M; in the data active means max dye-equivalent concentration above about 11 nM; inconclusive means between about 1.1 nM and that limit
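Intensities are converted to rhodamine-equivalent concentration using a six-point rhodamine standard on each plate. Compounds sit 15 min at room temperature in 100 mM Tris buffer, pH 8.0; read uses the 547/598 nm excitation/emission pair.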
Fluorescein fluor = qHTS Assay for Spectroscopic Profiling in Fluorescein Spectral Region; Compound autofluorescence, 480/540 nm, fluorescein-equivalent; active compounds read high; max fluorescein-equivalent concentration, M; 59,000 tested, 0.91% active; in the data active means max fluorescein-equivalent concentration above about 10 nM; inconclusive means between about 1.1 nM and that limit
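First, buffer (100 mM Tris, pH 8.0) dispensed; second, compounds and fluorescein standards pinned in; third, 15 min room-temperature incubation; finally, imaging at ex 480 nm/em 540 nm. Fluorescence normalized against the six-point fluorescein curve.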
Resorufin fluor = qHTS Assay for Spectroscopic Profiling in Resorufin Spectral Region; 59,000 tested, 0.04% active; Compound fluorescence, resorufin region 547/598 nm, buffer; active compounds read high; max dye-equivalent concentration, M
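Dye-equivalent concentration values derive from comparing each well's 547/598 nm fluorescence against resorufin standards included on every plate. Incubation was 15 min at room temperature in 100 mM Tris, pH 8.0.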
Texas Red fluor = qHTS Assay for Spectroscopic Profiling in Texas Red Spectral Region; 59,000 tested, 0.06% active; Compound fluorescence, Texas Red channel, 547/618 nm; active compounds read high; max dye-equivalent concentration, M; AID 587, 2007; in the data active means max dye-equivalent concentration above about 10 nM; inconclusive means between about 1.1 nM and that limit
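Dye-equivalent concentrations come from scaling compound signal (ex 547, em 618 nm) to six Texas Red standard concentrations run on every plate, after 15 min room-temperature incubation in pH 8.0 Tris (100 mM).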
* = called active by the depositor; i = inactive; ? = inconclusive; ! = a repeat was not active. Unless noted, how the calls were made is not given here.

SMILES	A647 fluor	A488 fluor	Rhodamine autofl	Fluorescein fluor	Resorufin fluor	Texas Red fluor
Cc1c2ccncc2c(C)c2c1[nH]c1ccccc12	3.7e-09	i	i	1.1e-08M*!	i	i
CC(C)[C@@]1(NC(=O)[C@H]2C[C@H]3c4cccc5[nH]cc(c45)C[C@@H]3N(C)C2)O[C@]2(O)[C@H]3CCCN3C(=O)[C@H](Cc3ccccc3)N2C1=O	2.5e-08	i	i	?	i	i
CCn1nc(-c2ccccc2)nc2c(=O)n(C)c(=O)nc1-2	1.9e-08	1.1e-08M*	i	1.8e-07M*	i	i
CC(C)[C@@]1(NC(=O)[C@@H]2C=C3c4cccc5[nH]cc(c45)C[C@@H]3N(C)C2)O[C@]2(O)[C@H]3CCCN3C(=O)[C@H](Cc3ccccc3)N2C1=O	1.7e-09	?	i	2.9e-08M*	i	i
CC[C@H]1[C@@H]2C[C@@H]3[C@@H]4N(C)c5ccccc5[C@@]45C[C@@H]([C@H]2[C@@H]5O)N3[C@@H]1O	1e-09	i	i	i	i	i
CN1C[C@@H](CS(=O)(=O)N(C)C)C[C@H]2c3cccc4c3c(cn4C)C[C@@H]21	1e-09	i	i	1.9e-08M*	i	?
O=C(O)/C=C\c1ccc[c]([Sb](=[O])([OH])[OH])c1	1e-09	i	i	?	i	i
CCOC(=O)c1ccc(NC(=O)c2c(O)[nH]c(=O)[nH]c2=O)cc1	1e-09	2.3e-06M*	?	4.1e-05M*	i	?
COc1cc2c(cc1OC)[C@]13CCN4CC5=CCO[C@@H]6CC(=O)N2[C@@H]1[C@H]6[C@@H]5C[C@H]43	1.5e-08	i	i	?	i	i
N[C@H](Cn1oc(=O)[nH]c1=O)C(=O)O	5.2e-08	i	i	?	i	i
CC[C@H](CO)NC(=O)[C@H]1C=C2c3cccc4[nH]cc(c34)C[C@@H]2N(C)C1	1.8e-09	i	i	2.1e-08M*	i	i
CC(C)C[C@H]1C(=O)N2CCC[C@@H]2[C@]2(O)O[C@](NC(=O)[C@H]3C=C4c5cccc6[nH]cc(c56)C[C@H]4N(C)C3)(C(C)C)C(=O)N12	1e-09	i	i	1.3e-08M*	i	i
COCCOC(=O)c1c(N)n(Cc2ccco2)c2nc3ccccc3nc12	1e-09	?	i	4.3e-08M*	i	i
CCCN1CCc2cccc3c2[C@@H]1Cc1ccc(O)c(O)c1-3	1e-09	i	i	?	i	i
CN1CCN(c2ccc([N+](=O)[O-])c3[nH]o[n+](=O)c23)CC1	4.7e-08	?	?	1.3e-07M*	i	i
CC[C@@H](CO)NC(=O)[C@@H]1C=C2c3cccc4c3c(cn4C)C[C@H]2N(C)C1	1e-09	?	i	4.8e-08M*	i	i
C[C@@H](CO)NC(=O)[C@H]1C=C2c3cccc4[nH]cc(c34)C[C@H]2N(C)C1	1e-09	i	i	?	i	i
COCCOC(=O)c1c(N)n(Cc2ccc(OC)cc2)c2nc3ccccc3nc12	4.9e-09	i	i	i	i	?
CCN(CC)C(=O)N[C@@H]1C=C2c3cccc4[nH]cc(c34)C[C@@H]2N(C)C1	1e-09	i	i	1.3e-08M*!	i	?
c1ccc2c(c1)[nH]c1cnccc12	3.7e-08	i	i	?	i	i
CC[C@@H]1CN2CC[C@@H]1C[C@H]2[C@@H](O)c1ccnc2ccc(OC)cc12	6.9e-09	i	i	i	i	i
N[C@H](Cc1ccc2oc3cc(=O)c4ccccc4c-3nc2c1)C(=O)O	1.1e-08	3.9e-08M*	1.2e-08M*	8.5e-07M*	?	4.7e-08M*
CN1CC=C2C(C#N)=C(N)C(C#N)(C#N)C(c3ccncc3)C2C1 (stereo not drawn)	1e-09	?	i	4.2e-08M*	i	?
C[C@@H]1O[C@@H](O[C@H]2C[C@@H](O)[C@]3(CO)[C@@H]4[C@@H](O)C[C@]5(C)[C@H]([C@@H]6COC(=O)C6)CC[C@@]5(O)[C@H]4CC[C@@]3(O)C2)[C@H](O)[C@H](O)[C@@H]1O	1e-09	i	i	i	i	i
COc1ccc(Cn2c(N)c(C(=O)NCc3ccco3)c3nc4ccccc4nc32)cc1OC	1.4e-08	i	i	?	i	i
SMILES	A647 fluor	A488 fluor	Rhodamine autofl	Fluorescein fluor	Resorufin fluor	Texas Red fluor
CN1C[C@H](CNC(=O)OCc2ccccc2)C[C@@H]2c3cccc4c3c(cn4C)C[C@H]21	3.3e-08	?	i	4.7e-08M*	i	i
O=CN1C[C@H]2C[C@@H](C1)c1cccc(=O)n1C2	1e-09	i	i	i	i	i
COc1cccc2c1C(=O)c1c(O)c3c(c(O)c1C2=O)C[C@](O)(/C(C)=N\O)C[C@@H]3O[C@H]1C[C@H](N)[C@@H](O)[C@H](C)O1	1e-09	?	3e-08M*	7.6e-08M*	1.7e-08M*	1.9e-08M*
CCN1C[C@@]2(COC(=O)c3ccccc3N3C(=O)C[C@H](C)C3=O)CC[C@H](OC)[C@@]34[C@@H]5CC6[C@@H](OC)C[C@@](O)([C@H]5[C@H]6OC)C(O)([C@@H]13)[C@@H](OC)[C@H]24	1.4e-09	i	i	i	i	i
CN1C[C@H](C(=O)N[C@@]2(C)O[C@@]3(O)[C@H]4CCCN4C(=O)[C@@H](Cc4ccccc4)N3C2=O)C=C2c3cccc4[nH]cc(c34)C[C@@H]21	3.1e-08	i	i	1.8e-08M*	i	i
CCC(=NC1CCN(Cc2ccccc2)CC1)c1c(O)[nH]c(=O)[nH]c1=O	1e-09	i	i	i	i	i
CO[C@@H](C)[C@](O)(C(=O)OC1=CCN2CC[C@H](O)[C@H]12)C(C)C	2e-08	i	i	?	i	i
